# Results taken from PubChem BioAssay AID1347075 (National Center for Advancing Translational Sciences (NCATS), 2019).
# The whole screen tested about 400,000 compounds, of which about 5,500 (1.4%) were called active. Inconclusive results (about 9%) are left out. The sample as a whole holds a higher share of actives than the screen did. Unmarked numbers belong to inactive results. Calls come from the whole dose curve; as a rule, active = well fitted cell-killing curve with a large enough effect; inconclusive = small, poorly fitted or top-dose-only effect, or effect the other way; inactive = flat fitted curve, though single readings scatter.
# Assay: qHTS assay for MDR1-selective chemotherapeutics: Primary screen using the parental adenocarcinoma cell KB-3-1; note: nearly all actives have a fitted effect of over 60% in size
# Conditions: KB-3-1 viability, CellTiter-Glo ATP luminescence, 72 h; series mostly up to 46.1 µM; activity change, negative = cytotoxic: at the top concentration
# Description: A prime difficulty in effectively treating cancer is the development of cellular resistance to multiple structurally unrelated anticancer drugs, a phenomenon known as multidrug resistance (MDR). […] Numerous strategies to overcome P-gp-mediated MDR have been explored, including the design of drugs that evade recognition and efflux, and development of inhibitors to block efflux and restore drug accumulation. […] An alternative approach is to exploit resistance by identifying drugs that target MDR cells over the non-resistant parental cells from which they were selected. […] The development of MDR1-selective agents represents a new strategy for resolving multidrug resistance, as it remains a long-standing clinical challenge for cancer chemotherapy.
# Our goal is to identify compounds that selectively kill P-gp-expressing MDR cells. We will identify MDR1-selective compounds by comparing toxicity of compounds in the screening library against parental, drug-naive (KB-3-1) adenocarcinoma cells as well as their drug-selected MDR sub-line (KB-V1). The differential toxicity of compounds against these two cell lines will be used to identify MDR1-selective compounds, whose cytotoxicity is potentiated, rather than diminished, by P-gp expression. This assay will be utilized to conduct a quantitative high-throughput screen (qHTS) in collaboration with the NIH Chemical Genomics Center to identify selective agents, and probe hits arising from the screen will be validated using secondary assays and characterized through a well-established follow-up research program. This screen was run against the entire NCGC library collection of about 400,000 compounds.
# NIH Molecular Libraries Probe Production Network [MLPCN]
# NIH Chemical Genomics Center [NCGC]
# PI: Michael Gottesman PhD, National Cancer Institute, NIH
# Briefly, 5 microL of media containing either KB-3-1 cells (columns 1-2, 4-48) are dispensed into Greiner white, treated solid-bottom 1536-well assay plates (media-only control is added to column 3). Compounds are then transferred via Kalypsys pin tool equipped with 1536-pin array (10 nL slotted pins, V&P Scientific, San Diego, CA). Following addition of compound, the plates are incubated at 37 degrees C for 72 hours. CellTiter-Glo (2.5 µL/well) is then added, and the plates are read in a ViewLux reader (Perkin-Elmer, clear luminescence filter, 1 second exposure, 1x binning) following a 10 minute incubation. All cells are dispensed in DMEM phenol-red free media containing 10% FBS.
# Library plates were screened starting from the lowest and proceeding to the highest concentration. Vehicle-only plates, with DMSO being pin-transferred to columns 5-48, will be inserted uniformly at the beginning and the end of each library in order to monitor and record any shifts in the background, which can be affected by reagent dispensers or loss in enzyme activity over time. Screening data will be corrected, normalized, and concentration-effect relationships will be derived by using publicly-available NCGC, NCATS curve fitting algorithms (http://ncgc.nih.gov/pub/openhts).
# % is set by controls: 0 for no effect and ±100 for the full control effect; potency is the fitted concentration of half-maximal effect.
SMILES,"activity change, negative = cytotoxic",Potency
COC(=O)c1ccc(NC(=O)c2cc(S(=O)(=O)N3CCC(C)CC3)cn2C)cc1,-7.89%,–
O=C(Nc1nnc(Cc2ccc(Cl)cc2)s1)c1ccncc1,4.01%,–
CCc1ccc(NC(=O)c2cnc3c(-c4ccccc4)c(C)nn3c2C)cc1,-2.78%,–
O=C1OC(C(=O)Nc2cccc(Br)c2)Cc2ccccc21 (stereo unspecified),-3.58%,–
CC(=O)c1cccc(-c2cnc3c(NC=O)cc(-c4ccccc4Oc4ccccc4)cn23)c1,-2.94%,–
Cc1ccc2nc(CN3CCN(S(=O)(=O)c4ccc(C)c(C)c4)CC3)oc2c1,5.7%,–
COc1ccc(S(=O)(=O)c2cn(C)c3cc(N4CCCCC4)c(F)cc3c2=O)cc1,5.2%,–
COc1cc(NC(=O)c2ccccc2)c(OC)cc1NC(=O)Cc1ccccc1,5.6%,–
CCn1c(=O)c2ccccc2n(CC(=O)N2CCCc3ccccc32)c1=O,-0.819%,–
Cc1ccc(OCC(=O)Nc2ccc3oc(=O)ccc3c2)cc1C,5.71%,–
CC(NC(=O)CSc1nc2c(cc1C#N)CN(C)CC2)c1ccccc1 (stereo unspecified),-1.09%,–
Cc1ccc(Cl)cc1NC(=O)CCS(=O)(=O)c1ccc(Br)s1,10.5%,–
CC(=O)N1c2ccc(S(=O)(=O)N3CCCCCC3)cc2CC1C(=O)NCc1ccccc1C (stereo unspecified),5.84%,–
Cc1noc(C)c1COC(=O)COc1ccc(-c2ccccc2)cc1,-1.36%,–
COc1cc(NS(=O)(=O)c2ccc3ccccc3c2)c2ncccc2c1,–,6.51 µM (active)
Cc1ccc(CS(=O)(=O)c2ncc(Cl)c(C(=O)Nc3nnc(C)s3)n2)cc1,–,20.6 µM (active)
CCCCCn1c(=O)[nH]c2cc(C(=O)Nc3ccc(F)cc3)ccc2c1=O,-2.16%,–
N#CCSc1nc(-c2ccccc2)nc2ccc(F)cc12,-4.14%,–
CCCSc1nc2sc3c(c2c(=O)n1-c1cccc(Br)c1)CC(C)(C)OC3,-5.87%,–
CC[C@]1(O)C[C@@H]2CN(CCc3c([nH]c4ccccc34)[C@@](C(=O)OC)(c3cc4c(cc3OC)N(C)[C@H]3[C@@](O)(C(=O)OC)[C@H](OC(C)=O)[C@]5(CC)C=CCN6CC[C@]43[C@@H]65)C2)C1,–,0.164 µM (active)
CCc1ccc(S(=O)(=O)n2ccnc2)cc1,16.3%,–
COC(=O)C1=C(Nc2ccc(C)cc2)C=C(C)C(C(=O)OC)C1c1ccc(F)cc1 (stereo unspecified),–,11.2 µM (active)
Cc1c(/C=N\NC(=O)c2cc3ccccc3o2)c2ccccc2n1C,–,8.2 µM (active)
O=C(CCC1N=C2c3ccccc3N=C(SCc3ccccc3F)N2C1=O)NCCc1ccccc1 (stereo unspecified),-0.17%,–
Cc1c2cnn(CC(=O)NCc3ccccn3)c(=O)c2c(C)n1Cc1ccc(Cl)cc1,9.63%,–
COc1cc(OC)c(OC)cc1/C=C/c1nc2ccccc2c(=O)n1-c1ccc(Br)c(C)c1,-8.72%,–

SMILES,"activity change, negative = cytotoxic",Potency
COc1ccc(C(C)=O)cc1CSc1nc2nc(C)cc(C)n2n1,-8.05%,–
O=C(CCS(=O)(=O)c1cc(Br)cc2c1N(C(=O)C1CC1)CC2)Nc1ccc(Br)cc1F,6.15%,–
COc1ccccc1-c1cc(NC(C)=O)c2ncc(-c3ccc(F)cc3)n2c1,0%,–
Cc1ccccc1CCNC(=O)C1CCN(c2nc3ccccc3nc2C(F)(F)F)CC1,-10.5%,–
CC(C)c1ccc(NC(=O)c2cc(S(=O)(=O)N3CCc4ccccc4C3)ccc2F)cc1,8.41%,–
CCOC(=O)N1CCN(S(=O)(=O)c2ccc(C(=O)Nc3ccc(F)cc3F)cc2)CC1,–,4.61 µM (active)
CC(NC(=O)c1cccc2ccccc12)c1ccc2c(c1)CCCC2 (stereo unspecified),–,10.3 µM (active)
CCn1c(C(O)c2cc(OC)ccc2OC)nc2ccccc21 (stereo unspecified),11.1%,–
O=C(CSc1ccsc1[N+](=O)[O-])N1CCCCC1,–,18.4 µM (active)
COc1ccc(-c2c(C)cc3oc(=O)cc(-c4ccccc4)c3c2C)cc1C=O,0%,–
COc1ccccc1NC(=O)C1=C(C)Nc2ncnn2C1c1sccc1C (stereo unspecified),-2.47%,–
CCC(C)[C@H]1COCCS(=O)(=O)N1Cc1ccc(C)cc1 (stereo partly specified),15.7%,–
COc1ccc(S(=O)(=O)NCC(c2ccc(N(C)C)cc2)N2CCc3ccccc32)cc1OC (stereo unspecified),-19.8%,–
CC(C)c1ccc(-c2noc(C3CCCN(S(C)(=O)=O)C3)n2)cc1 (stereo unspecified),–,20.6 µM (active)
COc1ccc(C(=O)NNc2cc(C)nc(NNC(=O)c3ccc(OC)cc3)n2)cc1,0%,–
O=C(NCc1ccc(Cl)cc1)c1ccc2c(c1)nnn2C1CCCC1,-5.59%,–
Cc1ccc(C=O)cc1Cl,-8.55%,–
O=C(NCc1ccc(F)cc1)c1ccc(Cn2c(SCc3ccc(F)cc3)nc3cccnc32)cc1,-6.9%,–
CCc1cccc(-n2nnc(-c3nsc(NC(=O)c4ccc(C)cc4)n3)c2C)c1,0.369%,–
Cc1ccc(CNC(=O)c2cc(-c3ccccc3C)n(CC3CC(c4cccc([N+](=O)[O-])c4)=NO3)n2)cc1 (stereo unspecified),6.56%,–
Cc1c2cnn(-c3ccccc3)c(=O)c2c(C)n1C(C)C(=O)Nc1ccc(Br)cc1F (stereo unspecified),5.69%,–
CC(C)(C)NCc1cc(Br)ccc1OC1CCCC1,-6.93%,–
O=C(NCCCN1CCOCC1)c1cn(-c2ccccc2)nc1-c1ccc(F)cc1,2.18%,–
COc1ccc(CNC(=O)COCc2cc(-c3cccs3)on2)cc1OC,-12.5%,–
Cc1cc(C)nc(-n2nc(C)cc2NC(=O)c2ccc(F)cc2F)n1,-0.123%,–
Cc1ccc(C)c(S(=O)(=O)n2nc(C)c(S(=O)(=O)N3CCC(C)CC3)c2C)c1,-3.25%,–

SMILES,"activity change, negative = cytotoxic",Potency
Cc1cccn2c(=O)c3cc(C(=O)NCCN4CCOCC4)c(=N)n(Cc4cccnc4)c3nc12,–,8.2 µM (active)
O=C(O)COc1ccc(/C=N/O)cc1Br,9.66%,–
COc1cccc(NC(=O)Cn2c(=O)cc(C)c3c(C)nn(-c4cccc(F)c4)c32)c1,4.05%,–
Cc1cccc(N2CCN(c3ccc(C(=O)O)cc3NC(=O)c3ccccc3F)CC2C)c1 (stereo unspecified),7.44%,–
CC1(C(=O)NCc2ccco2)Cc2c(-c3ccc4c(c3)OCO4)ccnc2O1 (stereo unspecified),–,2.59 µM (active)
COc1ccccc1NC(=O)C(=O)c1cc(C)n(-c2ccccc2F)c1C,-19.3%,–
Cc1ccc(-n2c(SCC(=O)Nc3cccc(F)c3)nc3c(oc4ccccc43)c2=O)cc1C,-1.05%,–
COc1ccccc1CNS(=O)(=O)c1cc(Br)cc2c1N(C(C)=O)C(C)C2 (stereo unspecified),-14.7%,–
CCOc1ccc(-n2c(O)c(/C=N/Nc3nc(C)cc(C)n3)c3ccccc3c2=O)cc1,–,20.6 µM (active)
O=C(NCCC1CCCCN1S(=O)(=O)c1ccc(F)cc1)C(=O)NC1CC1 (stereo unspecified),9.7%,–
CCc1nc(C)ccc1OCC(=O)N(CC)CC,-4.05%,–
Cn1c(=O)c2c(ncn2CC(=O)Nc2cccc(C(F)(F)F)c2)n(C)c1=O,-2.81%,–
CCN1CCN(c2ncnc3c2cnn3-c2ccc(C)c(C)c2)CC1,-9.73%,–
CCOC(=O)c1c(-c2ccc(OC)cc2)oc2ccc(OCc3ccc(C(=O)OC)cc3)cc12,-3.43%,–
CCC(=O)N1CCc2cc(Br)cc(S(=O)(=O)NCc3ccc(Cl)cc3)c21,-8.85%,–
COc1cc(CNCCSc2nnnn2C)ccc1OCc1c(F)cccc1Cl,–,18.4 µM (active)
COc1cccc2c1C(=O)c1c(O)c3c(c(O)c1C2=O)CC(O)(C(C)=NNC(=O)c1ccc(Cl)c(Cl)c1)CC3OC1CC(N)C(O)C(C)O1 (stereo unspecified),–,2.06 µM (active)
CN(Cc1cncn1C)c1ncnc2ccc(-c3ccc4c(c3)OCO4)cc12,20%,–
COc1ccc(-c2ccc3ncnc(NCc4cccs4)c3c2)cc1OC,-8.64%,–
Cc1cc2ccccc2n1CCNC(=O)c1ccc(F)cc1,-0.098%,–
O=C(CCc1ccccc1)NCc1ccc2c(c1)CCN2C(=O)c1ccccc1,-4.5%,–
O=C(Cn1c(=O)n(Cc2ccco2)c(=O)c2ccccc21)NCC1CCCO1 (stereo unspecified),7.23%,–
CCc1nc2onc(C)c2c(=O)n1CC(=O)O,-2.75%,–
CCOc1ccc(N(CC)C(=O)c2cc3c(=O)oc4ccccc4c3s2)cc1,18.5%,–
CC(=O)c1cc(NC(=O)c2ccccc2)c(=O)oc1/C=C/N(C)C,15.8%,–
Nc1nnc2c(C(F)(F)F)nc3ccccc3n12,-3.46%,–

SMILES,"activity change, negative = cytotoxic",Potency
CCc1ccc(NC(=O)CN2C(=O)COc3ccc(S(=O)(=O)N4CCCC4)cc32)cc1,12.8%,–
CCCC(=O)Nc1cccc(NC(=S)NC(=O)C(C)Oc2ccc(Cl)cc2Cl)c1 (stereo unspecified),2.78%,–
CCOc1cc(NC(=O)CCl)c(OCC)cc1NC(C)=O,–,18.4 µM (active)
Cc1oc(C)c2c(=O)cc(-c3ccc4c(c3)OCO4)cc(OC(=O)c3ccc(Cl)cc3)c12,5.96%,–
O=C(Nc1ccc(-c2nc3cc(NC(=O)c4ccccc4Cl)ccc3o2)cc1)c1ccccc1Cl,-9.52%,–
CCOC(=O)c1c(C)[nH]c(C(=O)COc2ccc3c(c2)OCO3)c1C,6.21%,–
N#Cc1ccc(OCC(=O)Nc2nc(-c3ccccn3)cs2)cc1,–,16.4 µM (active)
COc1cccc(N2CCN(S(=O)(=O)c3ccc4c(c3)CCCN4C(C)=O)CC2)c1,-3.09%,–
Cc1ccc2cccc(NC(=O)C(C)Oc3ccc(C)c(C)c3)c2n1 (stereo unspecified),-2.07%,–
CCOC(=O)c1c(C)oc2nc(C)nc(Nc3ccc(CC)cc3)c12,1.97%,–
Cc1ccc(C(=O)N2c3ncnn3C3(CCCCC3)[C@@H]3CCCC[C@@H]32)cc1,-1.33%,–
O=C(Cn1nc(C(F)(F)F)c2c1CCCC2)Nc1ccc(Cl)cc1,0.234%,–
CCOC(=O)N1CCN(C(=O)COCc2cc(-c3ccc4c(c3)OCO4)on2)CC1,-9.83%,–
Cc1cccc(Cn2c(SCc3ccc(C(=O)N4CCC(C)CC4)cc3)nc3ccncc32)c1,–,23.1 µM (active)
CC(C)(O)c1ccccc1CC[C@H](SCC1(CC(=O)O)CC1)c1cccc(/C=C/c2ccc3ccc(Cl)cc3n2)c1,7.37%,–
Cc1ccc(-c2nc(=N)sn2Cc2ccccc2)cc1,-13.7%,–
O=S(=O)(NCC(c1ccccc1)N1CCc2ccccc21)c1ccccc1 (stereo unspecified),-19.2%,–
CCOc1cc(-c2nnc(SCC(=O)NC3CCCC3)nc2-c2ccc(OC)c(OCC)c2)ccc1OC,-2.41%,–
Cc1cccc2sc(N(CCCN(C)C)C(=O)CCS(=O)(=O)c3ccccc3)nc12,–,20.6 µM (active)
CC(=O)Nc1cccc(-c2cc(NC(C)=O)c3ncc(-c4ccccc4)n3c2)c1,-3.06%,–
COc1ccccc1Cn1c(CO)nc2ccccc21,-2.97%,–
CCCNC(=O)C1CCC(Cn2c(=O)c3sccc3n(Cc3ccccc3F)c2=O)CC1 (stereo unspecified),3.19%,–
CC(C)c1ccc(Cn2c(COc3ccccc3)nc3ccccc32)cc1,2.83%,–
